Laboratory results: PubChem BioAssay AID493073 (Broad Institute, 2011)
Hit rate of the full screen: of about 1,200 compounds, about 810 (68%) were called active. The rule behind the calls is not given here. So high a share suggests a set chosen from earlier hits. Not all results are given here. Potency and affinity values are given separately.

Assay: reducers of TRPM1 reporter luminescence, concentration series – cell-based, SK-MEL-5, cherry-picked, set 3, MITF inhibitor project, dose response (AID 493073)
Details: SK-MEL-5 TRPM1 promoter luciferase, 24 h; series mostly up to 35 µM

outcome, inactive:
O=C(CSc1nc2ccccc2[nH]1)c1ccc2c(c1)OCO2
O=C(Nc1ccc(Br)cc1)c1ccc2c(c1)OCO2
CCOc1ccc2cc(C#N)c(SCC(=O)OC)nc2c1
CC(=O)Nc1ccc(-c2nc3ccccc3o2)cc1
Cc1occc1C(=O)N/N=C/c1ccc(OCc2ccccc2)cc1
CCc1nc2oc3ccccc3c(=O)c2cc1C(=O)OC
Cc1nc(-c2ccccn2)sc1C(=O)Nc1ccc(F)cc1F
COc1ccc(-c2csc(Nc3ccccn3)n2)cc1OC
COCn1c(COc2ccccc2)nc2ccccc21
Cc1ccc(-n2cc(CNCCCn3cccn3)c(-c3cccc(C)c3)n2)cc1
Cc1oc(=O)c(NC(=O)c2ccccc2)cc1C(=O)c1ccccc1
CN(C)c1ccc(NC(=O)Nc2ccc3c(c2)nnn3C)cc1
CN(C)c1ccc(CNc2ccccn2)cc1
CN(C)c1ccc(/C=N/N2CCN(c3ccccn3)CC2)cc1
CC(C)OC(=O)CSc1nc2cc3c(cc2cc1C#N)OCO3
O=C(Nc1ccc(N2CCOCC2)c(Cl)c1)c1cccc(F)c1
Cc1ccc(N2C(=O)c3ccc(N)cc3C2=O)cc1C
Oc1ccc(-c2nnc(SCC3CCCCC3)o2)cc1
CCCC1=Nc2cc(C(=O)NCCN3CCCC3)ccc2Sc2ccccc21
COc1ccc(C[C@H]2CN3C(=NC[C@@H]3C(C)C)N2CCNC(=O)c2ccc(C)c(Br)c2)cc1
COc1ccc(/C=C2\Sc3ccc(C(=O)NCCN4CCCCCC4)cc3N(C)C2=O)cc1
CCN1CCN(CCCNC(=O)c2ccc3c(Cl)c4c(nc3c2)CCCC4)CC1
Cc1ccc(-c2noc(-c3ccno3)n2)cc1
Cc1ccc2[nH]c(=O)c(CN(CCCN(C)C)C(=O)Nc3cccc(Cl)c3)cc2c1
O=C(NCc1ccc2c(c1)OCO2)c1cc(=O)[nH]c2ccccc12
Nc1c(N(CCC2=CCCCC2)C(=O)COc2ccc(F)cc2)c(=O)[nH]c(=O)n1Cc1ccccc1
O=C(NCc1csc(-c2cccs2)n1)C1CCC1
O=C(Nc1ccc(Cl)cc1)OCc1ccccn1
CCOc1ccc(NC(=O)c2ccc3snnc3c2)cc1
O=C(Nc1ccc2c(c1)OCCO2)c1ccoc1
O=C(Nc1ccc2c(c1)OCCO2)c1cccc(Cl)c1Cl
O=C1CN(c2ccccc2)C(=S)N1C(=O)c1ccccc1
COc1ccc(NC(=O)c2cc(F)cc(F)c2)cc1Cl
O=[N+]([O-])c1ccc(N/N=C/C=C/c2ccco2)cc1
CCN(CC)CC(=O)Nc1scc2c1c(=O)oc1ccccc12
Fc1ccc(-c2nnc(-c3ccc(F)cc3)o2)cc1
CCc1ccc(Nc2nc(C)cc(C)n2)cc1
CCOC(=O)c1ccc(NC(=O)Cc2cccs2)cc1
C/C(=C\c1ccccc1)C(=O)Nc1ccc(Cl)cn1
O=C(N/N=C/C(Cl)=C\c1ccccc1)c1cccs1
Brc1cccc(/C=N/Nc2nn[nH]n2)c1
Cc1ccc2cc(NC(=O)Cc3ccccc3)ccc2n1
CN(c1cccc(NC(=O)COc2ccc(Cl)cc2Cl)c1)S(C)(=O)=O
O=C(N/N=C/c1ccccc1)c1ccco1
O=C(Nc1ccccc1)O/N=C/c1ccc(F)cc1
O=C(C[n+]1cc(-c2ccc(F)cc2)n2c1CCC2)c1cccs1
COc1ccc(C(=O)Nc2ccc3ccccc3c2)cc1OC
COc1cc(-c2nnc(-c3ccco3)o2)ccc1OCc1ccccc1
CCOC(=O)C1(Cc2ccccc2)CCCN(CCCn2cccn2)C1 (centres undefined)
CCOc1ccc(-c2nnc(-c3cccs3)o2)cc1OCC
O=C(COc1ccc2c(c1)CCC2)N1CCc2ccccc21
O=C(Nc1ccccc1Cl)c1cc(=O)c2ccccc2o1
Oc1cc(NCc2cccnc2)ccc1-c1nc2ccccc2o1
Cc1ccc2nc(-c3cccnc3)oc2c1
CC(C)c1ccc(CNc2ncccn2)cc1
COCc1nc(-c2ccc(-c3ccccc3)nc2OC)no1
COc1ccc(S(=O)NC2CCCCC2)c(OC)c1C (centres undefined)
COc1cc(CN2CCC(Cc3ccccc3)CC2)cc(OC)c1OC
O=C(CCCCC(=O)NN=Cc1ccccc1O)NN=Cc1ccccc1O
CC(C)C(NC(=O)OCc1ccccc1)C(=O)OCC(=O)N1CCCCC1 (centres undefined)
Cc1ccc2c(COC(=O)c3n[nH]c4ccccc34)cc(=O)oc2c1
N#Cc1ccc(-c2cccnc2)nc1SCC(=O)c1ccccc1
O=C(CCCCl)NC(=S)Nc1ccc(N2CCOCC2)cc1
CS(=O)(=O)c1ncc(Cl)c(C(=O)Nc2ccc3ccccc3c2)n1
CCNc1nc(N)c(C(=O)c2ccc(Cl)s2)s1
COc1ccc(-c2nc(-c3ccncc3)no2)cc1OC
c1ccc(OCc2nn3c(-c4ccccn4)nnc3s2)cc1
COc1cccc(/C=N/NC(=O)CN2CC(c3ccccc3)CC2=O)c1OC (centres undefined)
Cc1cc(/C=C(\C#N)C(=O)O)c(C)n1CC(C)C
CSCCNC(=O)c1ccc2nc(Cc3ccccc3F)oc2c1
O=C(Nc1ccc2nc(-c3ccccc3)[nH]c2c1)c1ccco1
Cc1nc2ccc(NC(=O)c3ccco3)cc2nc1C
Cc1nc(NC(=O)C2CC2)sc1C(=O)Nc1ccccc1Cl
CN(C)c1ccc(/C=N\NC(=O)c2cccc3cc[nH]c23)cc1
O=C(CSCc1c(F)cccc1F)Nc1ccccc1
O=C(CCC1CCCN(C(=O)c2cc3ccccc3o2)C1)NCc1ccc(F)c(F)c1 (centres undefined)
CN(C)CCCNc1nc2sc3c(c2c(=O)n1CCc1ccccc1)CCCCC3
CCOC(=O)C1CCCN(C(=O)C2CCN(S(=O)(=O)CC)CC2)C1 (centres undefined)
N/C(=N\OC(=O)c1ccc(Cl)cc1Cl)c1ccncc1
CC(C)S(=O)(=O)c1csc(C(=O)Nc2ccc(F)cc2)c1N
C/C(=N\Nc1cc(N2CCOCC2)ncn1)c1ccccc1
Cc1ccc(/C=c2/sc3n(c2=O)CCCN=3)o1
Cc1ccc2oc(=O)n(CCCOc3ccccc3)c2c1
CCCCOc1ccc(-c2ncc([N+](=O)[O-])cn2)cc1
CN(CC(=O)N1CCCCCC1)S(=O)(=O)c1ccccc1
CC1CCN(C(=O)c2cc3ccccc3o2)CC1
Nc1nnc(/C=C/c2ccccc2Cl)s1
CC(=O)c1c(C)[nH]c(C(=O)Nc2ccc(C)c(C)c2)c1C
CC(C)(C)OC(=O)N1CCN(C(=O)c2nc[nH]c2C(=O)N2CCN(c3ccccc3)CC2)CC1
NC(=O)c1ccccc1NC(=O)/C=C/c1cccc(Cl)c1
Cc1cc(Cl)ccc1OCCCC(=O)N1CCOCC1
C=CCN1C(=O)S/C(=C\c2ccc(N3CCOCC3)cc2C)C1=O
O=Cc1ccc(N2Cc3ccccc3C2)cc1
O=C1N=C(N2CCOCC2)S/C1=C\C=C/c1ccccc1
CC(C)(C)N=Cc1cc(-c2ccccc2)sc1O
CCOC(=O)c1cnc2c(ccc3ccccc32)c1N
c1ccc(-n2ncc3c(NCc4cccs4)ncnc32)cc1
COCC(C)Nc1ncnc2c1cnn2-c1ccc(Cl)cc1 (centres undefined)
CCCCN=C(C)c1c(O)c2ccccc2oc1=O
COc1ccccc1-c1nc(-c2ccc(C)nc2OC)no1
COc1ccccc1-c1nnc(-c2ccc(C)cc2)o1
CCCCOC(=O)c1[nH]c(C)c(C(=O)OC)c1C
CCOC(=O)c1cc2sccc2n1CC(=O)N1c2ccccc2CC1C (centres undefined)
CCN(C(=O)c1ccco1)c1nc(-c2ccc(OC)cc2)cs1
CS(=O)(=O)c1ccc2nc(NC(=O)c3ccccc3Br)sc2c1
CCCCOc1ccc(-c2nnn(C(C)(C)C(=O)OC)n2)cc1
Cc1ccc(-c2noc(CN3CCCCC3)n2)cc1
COc1ccc(/C=N/N=C2/SCC(=O)N2Cc2ccccc2)cc1
O=[N+]([O-])c1ccccc1OCCCOc1cccc2cccnc12
C=CCOc1ccc(/C=C/C(C)=N\O)cc1
COc1ccc(C(=O)/C=C(\C)Nc2ccc3c(c2)OCO3)cc1
O=C(CSc1ccccn1)c1ccc2c(c1)OCO2
CCOC(=O)C1(Cc2cccc(OC)c2)CCCN(C(=O)CSC)C1 (centres undefined)
N#Cc1nc(/C=C/c2ccccc2)oc1NCCCN1CCOCC1
Cc1cc(C(=O)Nc2ccc([N+](=O)[O-])cn2)cs1
Cc1cc(O)ccc1Nc1nc(-c2cccnc2)cs1
CC(=O)c1cccc(Nc2nc(-c3cccnc3)cs2)c1
Cc1nn(C)cc1/C=C/C(=O)c1cccs1
C/C(=N/N=C(/C)c1cccs1)c1cccs1
Cc1nc2cc(NC(=O)Nc3cccc([N+](=O)[O-])c3)ccc2n1C
C/C(=N/Nc1nc(C)c(C)s1)c1cccc([N+](=O)[O-])c1
CCCN1C(=O)c2ccc(C(=O)Nc3cc(C)ccc3O)cc2C1=O
CC1Cc2cc(-c3csc(N)n3)ccc2O1 (centres undefined)
COc1ccc(Nc2oc(-c3ccc(OC)cc3)nc2C#N)cc1
